From PubChem BioAssay
Activity calls are given as the source filed them.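 The calls were made as follows, unless noted: active = inhibition above 20% together with a positive visual image hit; inconclusive = visual image hit but inhibition not above 20%; inactive = no visual image hit.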

How the values were obtained:
[1] = inhibitors of TNFa-induced NFkB p65 translocation, primary screen, imaging, HUVEC, MLSMR starter and 10KST1 sets (AID 438); settings: HUVEC TNFa-induced p65 nuclear translocation; cell count: measured here: nuclei count (cytotoxicity indicator), at 2.08 µM; inhibition: at 2 µM, stronger effect = higher value, 0% TNFa-plus-vehicle, 100% no-TNFa wells;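 also: compound added about 3h40 before a 20 min TNFalpha stimulation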;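 as to inhibition: signal is the nuclear over cytoplasmic p65 intensity ratio per well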
[2] = reduction of polyQ htt aggregates in cells – imaging, exon1htt(103Q)mCFP cells, high-content imaging, primary screen (AID 483;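 active = visual image review flags a hit and inhibition of aggregation exceeds 20%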;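 also: compound exposure lasted 3 days before fixation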;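 as to nuclei count: percent of the per-plate median nuclei count of sample wells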); settings: exon1htt(103Q)mCFP cell line, aggregate imaging, at 2 µM; inhibition of aggregation: stronger effect = higher value; nuclei count: measured here: cell count, toxicity
[3] = endothelial E-selectin expression blockers – imaging, HUVEC, immunofluorescence, MLSMR starter and 10KST1 sets, primary screen (AID 487;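 active = visually confirmed hit in the image check and inhibition above 20%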;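 as to inhibition: signal is fraction of cell area covered by stained E-selectin grains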;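 as to nuclei count: 100% = median nuclei count of all wells on the same plate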); settings: HUVEC TNFalpha-induced E-selectin immunofluorescence imaging, at 2 µM; inhibition: stronger effect = higher value; nuclei count: measured here: cell number, toxicity
[4] = molecular target: Voltage-gated potassium channel subunit beta-2 (Rattus norvegicus) (UniProt P62483); experiment: inhibitors of rat Kvbeta2 reductase activity – biochemical, NADPH fluorescence, primary screen (AID 622;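 active = fluorescence slope higher than the sample average by over 3 SD, cut at about -0.22 in these data, passing the limit was not always enough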;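 also: slope of raw intensity against log time taken from 70 to 1610 s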); settings: recombinant KvBeta, 4-cyanobenzaldehyde reduction, at 10 µM, stronger effect = higher value
Chain of Voltage-gated potassium channel subunit beta-2 (Rattus norvegicus) (P62483 whole entry, looked up): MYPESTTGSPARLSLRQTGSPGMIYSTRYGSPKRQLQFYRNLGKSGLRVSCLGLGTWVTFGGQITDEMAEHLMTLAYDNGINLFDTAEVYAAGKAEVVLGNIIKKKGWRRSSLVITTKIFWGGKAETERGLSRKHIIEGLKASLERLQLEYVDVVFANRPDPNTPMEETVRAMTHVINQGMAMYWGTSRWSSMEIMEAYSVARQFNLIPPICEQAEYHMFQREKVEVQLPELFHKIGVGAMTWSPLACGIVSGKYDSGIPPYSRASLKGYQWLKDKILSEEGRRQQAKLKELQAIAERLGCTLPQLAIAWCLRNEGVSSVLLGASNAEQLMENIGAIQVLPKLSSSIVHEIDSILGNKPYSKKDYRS

[5] = molecular target: Voltage-gated potassium channel subunit beta-2 (Rattus norvegicus) (UniProt P62483); experiment: enhancers of rat Kvbeta2 NADPH turnover – biochemical, NADPH fluorescence, primary screen (AID 623;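 active = NADPH fluorescence slope more negative than the mean of all samples by about 3 SD, 99.7% confidence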;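 also: fluorescence intensity change per second fitted from 20 to 320 s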); settings: Recombinant KvBeta, NADPH fluorescence decrease slope, 10 min; at 10 µM; stronger effect = lower value
[6] = molecular target: Alpha-2C adrenergic receptor (Homo sapiens) (UniProt P18825); experiment: compounds altering alpha2C-coupled GIRK flux – cell-based, HEK293 alpha2C/GIRK1/2, thallium flux, primary screen (AID 624;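 active = fluorescence slope after compound addition differing from the mean of all screened samples at 99.7% confidence, in either direction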;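 also: slope of fluorescence ratio to pre-addition baseline per second over 15 to 24 s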); settings: thallium flux BTC fluorescence, at 10 µM, actives lie on both sides
Chain of Alpha-2C adrenergic receptor (Homo sapiens) (P18825 whole entry, looked up): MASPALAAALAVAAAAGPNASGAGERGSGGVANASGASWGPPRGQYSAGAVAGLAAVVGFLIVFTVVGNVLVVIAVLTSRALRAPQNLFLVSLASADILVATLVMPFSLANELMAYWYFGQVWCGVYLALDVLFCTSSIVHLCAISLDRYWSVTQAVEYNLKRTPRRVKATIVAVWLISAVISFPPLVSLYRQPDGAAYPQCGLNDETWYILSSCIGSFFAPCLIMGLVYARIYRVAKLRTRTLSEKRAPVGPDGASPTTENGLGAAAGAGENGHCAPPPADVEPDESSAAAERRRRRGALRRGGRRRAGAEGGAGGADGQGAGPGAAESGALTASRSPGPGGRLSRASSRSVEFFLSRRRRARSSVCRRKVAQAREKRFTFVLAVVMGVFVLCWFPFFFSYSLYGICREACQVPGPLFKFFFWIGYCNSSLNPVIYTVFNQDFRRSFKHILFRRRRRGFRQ

[7] = blockers of RIG-like receptor reporter activation – cell-based, Sendai virus stimulus, luciferase, 10K MLSCN set, TLR/RLR signaling modifier project, primary screen (AID 602276;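 active = inhibition at or above 50% at 10 µM; inactive = inhibition below 50%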;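 also: firefly luciferase from ISG56 promoter only with Renilla not read in this screen; 0% = Sendai virus plus DMSO and 100% = medium plus DMSO without virus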); settings: HEK293 RL24 IRF3 luciferase reporter, at 10 µM, stronger effect = higher value
[8] = TLR3 IRF3 reporter activation blockers – cell-based, poly I:C stimulus, luciferase, 10K MLSCN set, primary screen (AID 602277;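 active = inhibition of the reporter signal at or above 50%; inactive = inhibition below 50%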); settings: HEK293-TLR3 RL24 IRF3 luciferase reporter, at 10 µM, stronger effect = higher value

Compound	cell count [1]	inhibition [1]	inhibition of aggregation [2]	nuclei count [2] [%]	inhibition [3]	nuclei count [3] [%]	fluorescence slope [4]	NADPH fluorescence slope [5]	slope [6]	inhibition [7]	inhibition [8]
COCCN(C(=O)c1csnn1)C(C(=O)NC1CCCCC1)c1cccs1 (stereo not drawn)	370	5% (inactive)	-6.3% (inactive)	107	-52.1% (inactive)	95.8	-0.335 (inactive)	5.1e-05 (inactive)	0.00648 (inactive)	10.7% (inactive)	23.1% (inactive)
C=CCn1c(SCC2=C(C(=O)OCC)C(C)NC(=O)N2)nnc1C1CCCCC1 (stereo not drawn)	468	6% (inactive)	4.5% (inactive)	113	-85.9% (inactive)	121	-0.469 (inactive)	5.7e-05 (inactive)	0.00672 (inactive)	14.6% (inactive)	27.1% (inactive)
O=C1c2ccccc2C(Nc2ccc(F)c(Cl)c2)N1Cc1ccco1 (stereo not drawn)	778	-11.6% (inactive)	-4.9% (inactive)	110	-37.8% (inactive)	105	-0.442 (inactive)	-5.5e-05 (inactive)	0.0049 (inactive)	5.4% (inactive)	26.8% (inactive)
CC12CCC(C(=O)N3CCCCC3)(CC1=O)C2(C)C (stereo not drawn)	483	2% (inactive)	-4.8% (inactive)	99.5	-305% (inactive)	126	-0.299 (inactive)	8.8e-06 (inactive)	0.00667 (inactive)	10.9% (inactive)	28.7% (inactive)
CCOc1ccc(N(CC(=O)NCc2ccco2)S(=O)(=O)c2ccc(OC)c(OC)c2)cc1	429	3.5% (inactive)	-2.6% (inactive)	110	-45.5% (inactive)	110	-0.409 (inactive)	4.2e-05 (inactive)	0.0072 (inactive)	3.08% (inactive)	30.5% (inactive)
CCn1c(Cc2ccccc2)nnc1SCC(=O)Nc1ccc(N2CCOCC2)c(Cl)c1	427	0.3% (inactive)	-13.2% (inactive)	108	-56.2% (inactive)	168	-0.441 (inactive)	-6.7e-06 (inactive)	0.00559 (inactive)	14% (inactive)	5.26% (inactive)
COc1cccc(C(=O)OCn2nnc3ccccc3c2=O)c1	592	-5.6% (inactive)	16.9% (inactive)	89.6	-14.7% (inactive)	119	-0.616 (inactive)	4.3e-05 (inactive)	0.00615 (inactive)	17.1% (inactive)	31.3% (inactive)
COc1ccc(S(=O)(=O)N2CCCC(C(=O)N3CCCCCC3)C2)cc1 (stereo not drawn)	404	-5.2% (inactive)	-0.4% (inactive)	106	-8.6% (inactive)	105	-0.403 (inactive)	-5e-05 (inactive)	0.00316 (inactive)	12% (inactive)	10.4% (inactive)
CN1CCN(CCCNC(=O)Cn2ncc3c4ccccc4n(C)c3c2=O)CC1	479	-2.6% (inactive)	-7.2% (inactive)	98	-69.4% (inactive)	100	-0.615 (inactive)	-1.6e-07 (inactive)	0.0065 (inactive)	-10.3% (inactive)	35.3% (inactive)
COc1ccc(-c2noc(COc3ccc(C)c(C)c3)n2)cc1OC	334	2.7% (inactive)	8.8% (inactive)	97.9	21.9% (inactive)	108	-0.316 (inactive)	-6.4e-05 (inactive)	0.00562 (inactive)	-1.39% (inactive)	98.1% (active)
Nc1nc(Nc2cccc3ccccc23)nc(C2CCCC2=O)n1 (stereo not drawn)	349	1.8% (inactive)	-7% (inactive)	97.3	-38.8% (inactive)	109	-0.312 (inactive)	-7e-05 (inactive)	0.00598 (inactive)	4.53% (inactive)	13.8% (inactive)
Cc1cc(=O)[nH]c(SCc2nc3ncccn3c2Br)n1	636	-2.4% (inactive)	-10.4% (inactive)	76.5	-32.2% (inactive)	107	-0.27 (inactive)	-6.4e-06 (inactive)	0.00645 (inactive)	8.84% (inactive)	23.4% (inactive)
O=S(=O)(Nc1ccc(Cc2ccncc2)cc1)N1CCCC1	848	-3.6% (inactive)	-0.2% (inactive)	111	-102% (inactive)	130	-0.52 (inactive)	1.2e-05 (inactive)	0.00557 (inactive)	1.91% (inactive)	2.2% (inactive)
COc1ccc(NC(=O)c2cc(C3CC3)on2)c(OC)c1	603	-2.9% (inactive)	-2.2% (inactive)	116	-29.1% (inactive)	107	-0.587 (inactive)	-4.2e-05 (inactive)	0.00532 (inactive)	-6.03% (inactive)	2.94% (inactive)
COC(=O)Cn1c(CN2CCN(c3ccccc3F)CC2)nc2c1c(=O)n(C)c(=O)n2C	633	-1.4% (inactive)	-18.2% (inactive)	90.2	7.8% (inactive)	87.6	-0.555 (inactive)	-3.8e-05 (inactive)	0.0082 (inactive)	7.96% (inactive)	19.6% (inactive)
Cc1ccc2oc(C(=O)Nc3c(C)n(C)n(-c4ccccc4)c3=O)c(C)c2c1	776	-5% (inactive)	-1.5% (inactive)	109	-37.6% (inactive)	108	-0.616 (inactive)	-2.7e-05 (inactive)	0.00692 (inactive)	-5.27% (inactive)	7.35% (inactive)
Cc1cc(Cl)cc2c1NC(=O)[C@]21[C@@H]2C(=O)N(Cc3ccccc3)C(=O)[C@@H]2[C@@H]2CCCN21	556	-18.1% (inactive)	-7.5% (inactive)	115	-65.1% (inactive)	107	-0.619 (inactive)	-3.2e-05 (inactive)	0.00523 (inactive)	15.5% (inactive)	27.9% (inactive)
CC(C)Cn1c(CN2CCCCC2C)nc2c1c(=O)n(C)c(=O)n2C (stereo not drawn)	693	-10% (inactive)	12.5% (inactive)	93	-25% (inactive)	116	-0.537 (inactive)	-1.5e-05 (inactive)	0.00589 (inactive)	2.69% (inactive)	21.9% (inactive)
CCN(CC)CCOC(=O)c1ccc(NC(=O)COc2cc(=O)n(CC)c3ccccc23)cc1	386	6.7% (inactive)	-6.9% (inactive)	108	-26.7% (inactive)	117	-0.514 (inactive)	4.9e-05 (inactive)	0.00772 (inactive)	-1.28% (inactive)	-7.01% (inactive)
COC(=O)C(C)Sc1nnc2n(-c3cccc(C)c3)c(=O)c3c4c(sc3n12)CCCC4 (stereo not drawn)	660	9.4% (inactive)	7.6% (inactive)	101	-1.2% (inactive)	120	-0.58 (inactive)	-3.5e-06 (inactive)	0.00585 (inactive)	-16% (inactive)	-7.85% (inactive)
Cc1ccnc(NC(=O)CCC(=O)N(CC(=O)NC(C)(C)C)C2CCCC2)c1	603	1.7% (inactive)	-6.2% (inactive)	113	-105% (inactive)	89.5	-0.638 (inactive)	-1.4e-05 (inactive)	0.00587 (inactive)	9.05% (inactive)	9.79% (inactive)
Cc1cc(C)c(C#N)c(SCc2ccc(C#N)cc2)n1	609	-7.7% (inactive)	-4.1% (inactive)	52	40.3% (inactive)	104	-0.435 (inactive)	-5.8e-05 (inactive)	0.00656 (inactive)	5.07% (inactive)	-3.75% (inactive)
COc1nc(C)ccc1-c1noc(-c2ccncc2)n1	255	7% (inactive)	-7.3% (inactive)	36.4	-40% (inactive)	130	-0.468 (inactive)	-1.8e-06 (inactive)	0.00545 (inactive)	-26% (inactive)	-82.9% (inactive)
COc1ccc2oc(=O)c(C(=O)N3CCN(c4ccccc4F)CC3)cc2c1	365	-0.4% (inactive)	-3.7% (inactive)	95.9	-15.2% (inactive)	109	-0.335 (inactive)	2.4e-05 (inactive)	0.00535 (inactive)	16.3% (inactive)	21.2% (inactive)
CSc1ccccc1N=CC1=C(O)CC(C)(C)CC1=O	483	7.1% (inactive)	2.4% (inactive)	104	-4.9% (inactive)	119	-0.461 (inactive)	-0.000148 (inactive)	0.00576 (inactive)	5.59% (inactive)	17.7% (inactive)
COc1ccc(C(=O)N(CCN2CCOCC2)CC(=O)NC2CCCC2)cc1OC	402	0.5% (inactive)	-20.8% (inactive)	108	-41.4% (inactive)	109	-0.597 (inactive)	-5.3e-05 (inactive)	0.00354 (inactive)	-8.79% (inactive)	-6.82% (inactive)
CCN(CC)C(=O)C1CCCN(c2ncnc3c2cnn3-c2ccc(Cl)cc2)C1 (stereo not drawn)	745	-5.2% (inactive)	0.8% (inactive)	103	-21.1% (inactive)	109	-0.543 (inactive)	-1.7e-05 (inactive)	0.00713 (inactive)	10.8% (inactive)	53.6% (active)
O=C(NCCN1C(=O)C2C3C=CC(C3)C2C1=O)Nc1ccccn1 (stereo not drawn)	635	0.8% (inactive)	12.9% (inactive)	72.4	-12.9% (inactive)	108	-0.603 (inactive)	1.9e-05 (inactive)	0.00714 (inactive)	7.16% (inactive)	16.9% (inactive)
